Consider 20 molecules from PubChem BioAssay (NCI).

Molecules are shown by their SMILES. Values joined by “and” are separate entries in the source; they are usually repeats but may differ in a detail not shown here. Equal entries are not always repeated. This is part of a sample that, as a whole, favours compounds with a hit. Of some 79,000 tested, about 15% had one in any assay. Unmarked numbers belong to inactive results. Active and inactive are the calls of the source. Cut-off read from the data, not from the text of the source: active = growth inhibition above about 70%; inactive = the rest.

Assay [1] can be described thus: NCI Yeast Anticancer Drug Screen. Data for the rad50 strain (AID 155).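 Note: 0% = growth of vehicle-only cultures of the same strain.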 To be noted: S. cerevisiae rad50 strain growth inhibition, hits give high values; at 50.0 µM unless noted. An outline of the steps: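 Compounds were tested on a yeast strain with an engineered DNA damage repair alteration; the reported value is growth inhibition normalised to vehicle treatment.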

Assay [2] is described as follows: NCI Yeast Anticancer Drug Screen. Data for the mec2-1 strain (AID 157). The settings on record: S. cerevisiae mec2-1 strain, hits give high values; at 50.0 µM unless noted. An outline of the steps: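 Mutant yeast (mec2-1) grown with compound; growth inhibition relative to vehicle control reported.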
The nature of assay [3]: NCI Yeast Anticancer Drug Screen. Data for the sgs1 mgt1 strain (AID 161).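 Note: 0% = growth of cultures given vehicle only.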 To be noted: S. cerevisiae sgs1 mgt1 strain, hits give high values; at 50.0 µM unless noted. In outline: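 Yeast cells carrying a defined DNA-repair defect were exposed to test compounds. Growth inhibition was measured relative to vehicle-treated controls.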
A short description of assay [4]: NCI Yeast Anticancer Drug Screen. Data for the cln2 rad14 strain (AID 165).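 Note: 0% = growth equal to vehicle treated cultures.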 The settings on record: S. cerevisiae cln2 rad14 strain, hits give high values; at 50.0 µM unless noted. An outline of the steps:
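Readout is yeast growth inhibition versus vehicle-treated controls, using a strain with cln2 and rad14 alterations exposed to compound.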

Assay [5] in a line: NCI Yeast Anticancer Drug Screen. Data for the bub3 strain (AID 167). The settings on record: S. cerevisiae bub3 mutant strain, hits give high values; at 50.0 µM unless noted. In outline: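 Growth of a checkpoint-deficient yeast mutant is measured after compound exposure. Values represent inhibition relative to vehicle.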
Assay [6] can be described thus: NCI Yeast Anticancer Drug Screen. Data for the mlh1 rad18 strain (AID 175). To be noted: S. cerevisiae mlh1 rad18 strain growth inhibition, hits give high values; at 50.0 µM unless noted. An outline of the steps:
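Genetically defined yeast (DNA repair-deficient) exposed to compounds; growth inhibition determined relative to vehicle.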

On to `COc1cc(OC)c(-c2nc3ccccc3c(=O)o2)cc1OC`, for which the growth inhibition is 4.9% in assay [1]; 1% in assay [2]; -3.65% in assay [3]; 0.9% in assay [4]; -0.75% in assay [5]; 7.75% in assay [6].

For the molecule `CO/N=C1/OC(=O)OCC1(c1ccccc1)c1ccccc1`, the growth inhibition in assay [1] was 5.45%; in assay [2], -3.4%; in assay [3], 2.7%; in assay [4], 11.1%; in assay [5] it was 6.3%; in assay [6], -3.3%.

Consider `CNCCCn1c2ccccc2c2c3c(c(-c4ccsc4)cc21)C(=O)NC3=O`, for which the growth inhibition was -1.75% in assay [1]; -8.7% in assay [2]; -19.9% in assay [3]; -4.3% in assay [4]; -7.8% in assay [5]; -40.5% in assay [6].

Turning to `O=C(O)c1c(O)cc(=O)oc1-c1ccc(Cl)cc1`, the growth inhibition in assay [1] was 10.8%; in assay [2], 0.9%; in assay [3], 3.75%; in assay [4], 4%; in assay [5], 10.4%; in assay [6], 4.75%.

For `COc1c2c(cc3c1C(=O)c1c(O)cccc1C3=O)CC(O)CC2` (stereo not given), the growth inhibition was -14.7% in assay [1]; -33.2% in assay [2]; -13.4% in assay [3]; -10.5% in assay [4]; 2.8% in assay [5]; -22.9% in assay [6].

Turning to `O=C(NO)c1ccccc1`, the growth inhibition in assay [1] was 17.1%; in assay [2] it was -29.6%; in assay [3], 11.6%; in assay [4] it was 21.8%; in assay [5], -4%; in assay [6], 27.8%.

In the case of `Cc1cccc2c(N3CCN(c4ccccc4)CC3)c3c(nc12)CCCCC3`, the growth inhibition in assay [1] was 11.4%; in assay [2] it was -22.7%; in assay [3], -12.3%; in assay [4], -3.05%; in assay [5], 3.2%; in assay [6] it was -2.7%.

As to `CCSC(=O)C(F)(F)F`, the growth inhibition in assay [1] is -9.95%; in assay [2] it was -47.9%; in assay [3] it was -51.4%; in assay [4], -1.2%; in assay [5] it was -18.1%; in assay [6] it was -25.6%.

Take `CCc1ccc(NS(=O)(=O)c2ccc(OC)cc2)cc1`: the growth inhibition in assay [1] was 37.9%; in assay [2], 63.5%; in assay [3], 80.2% (active); in assay [4], 25.9%; in assay [5], 43.4%; in assay [6], 75.7% (active).

For `O=C(CS(=O)(=O)c1ccccc1)c1ccccc1`, the growth inhibition was -14.4% and 14.6% in assay [1]; -18.9% and 13.1% in assay [2]; -6.05% and 12.6% in assay [3]; 8.75% and 1.5% in assay [4]; 0.55% and 29.9% in assay [5]; -29.9% and 28.3% in assay [6].

Regarding `O=C(C(=C(I)I)c1ccccc1)c1ccccc1`, the growth inhibition in assay [1] is 7.7%; in assay [2], -7.95%; in assay [3] it was 25.1%; in assay [4], -13.7%; in assay [5], 13.6%; in assay [6], -75.4%.

`CN(C)/C=N/NC(=O)/C(C#N)=C/N(C)C`: the growth inhibition in assay [1] was -26.1%; in assay [2] it was 2.3%; in assay [3] it was -8.15%; in assay [4] it was -24.8%; in assay [5], -45.1%; in assay [6] it was -42.9%.

Turning to `CCC(=O)COc1ccc(NC(NC(=O)C(C(F)(F)F)C(F)(F)F)(C(F)(F)F)C(F)(F)F)cc1`, the growth inhibition in assay [1] was 16.2%; in assay [2], -24.8%; in assay [3], 6.5%; in assay [4], 29.2%; in assay [5], -3.3%; in assay [6], -16%.

As for `O=C1NCC1c1ccccc1` (stereo not given), the growth inhibition was -12% in assay [1]; -4.85% in assay [2]; -8.65% in assay [3]; 5.35% in assay [4]; 19.1% in assay [5]; 3.45% in assay [6].

Turning to `CC1Cc2c(n[nH]c2CC2CC(=O)NC(=O)C2)C(C)C1` (stereo not given), the growth inhibition is 8.6% in assay [1]; -2.35% in assay [2]; 4% in assay [3]; -15.7% in assay [4]; 29.4% in assay [5]; 17.8% in assay [6].

For `CCOC(=O)c1[nH]cc(C(=O)O)c1C`, the growth inhibition in assay [1] was 15.3%; in assay [2] it was 0.15%; in assay [3] it was 6.05%; in assay [4], -44.7%; in assay [5] it was 1.25%; in assay [6], 17.2%.

In the case of `CCOC(=O)C(Cc1ccccc1)NC(=O)c1ccc(N=NN(C)C)cc1` (stereo not given), the growth inhibition is -19.8% in assay [1]; -31.7% in assay [2]; -37.2% in assay [3]; -8.15% in assay [4]; 6.65% in assay [5]; -29.6% in assay [6].

Turning to `CC1(C)C(=O)C=C(c2ccccc2)C1(O)c1ccccc1` (stereo not given), the growth inhibition in assay [1] is -9.45%; in assay [2], -29.9%; in assay [3] it was 16.9%; in assay [4], 5.35%; in assay [5] it was 22.4%; in assay [6], -38.5%.

For `CCC1(C=O)C(=O)NC(=O)N1C` (stereo not given), the growth inhibition was 3.4% in assay [1]; 1.05% in assay [2]; 2% in assay [3]; 6.25% in assay [4]; 1.7% in assay [5]; 6.45% in assay [6].

Turning to `COC(=O)N/N=C(/CCC(=O)Nc1ccc(C)c(C)c1)CC(=O)C(C)(C)C`, the growth inhibition in assay [1] is -10.8%; in assay [2], -12.1%; in assay [3], 8.45%; in assay [4], 2%; in assay [5] it was 19.1%; in assay [6], -1.9%.
